Here are results for ten compounds from PubChem BioAssay (EPA / NIEHS).

Test [1] in a line: CCTE_Padilla_ZF_144hpf_TERATOSCORE: (Legacy) CCTE's 144 Hour Post-fertilization zebrafish Assay Teratoscore, Padilla Lab (AID 2283679; active = hit-call score of the fitted dose curve at least 0.9, where 1 is the maximum; inactive = score below 0.9;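 for AC50: zebrafish embryos with chorions exposed by immersion from 6-8 hpf to 5 dpf with daily renewal; teratogenicity score from eye scoring of death hatching and malformations at 144 hpf; higher score means more developmental defects relative to DMSO baseline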). In a few lines: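 Larvae scored by eye at 144 hpf for death, hatching and malformations after a day in clean Hanks'. Before that, daily-renewed exposure at 80 uM (0.4% DMSO, 26C) from roughly 6-8 hpf through 5 dpf, 4 embryos per chemical.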
Read-out in test [2]: HMG-CoA synthase (HMGCS2), HMGCS2 (gene 3158)
Kind of test: CLD_HMGCS2_6hr: CellzDirect (CLD) Gene Expression Assay for HMG-CoA synthase (HMGCS2) at 6 hours (AID 2283682).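 Note: actives raise HMGCS2 transcript above the 0.2% DMSO vehicle baseline.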 The method in brief:
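HMGCS2 transcript induction read by quantitative nuclease protection with chemiluminescence, 6 h after dosing of primary human hepatocytes. Baseline was 0.2% DMSO vehicle; phase-contrast morphology gave a yes/no cytotoxicity annotation.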

Read-out in test [3]: Cytochrome P450 2B6 (Homo sapiens) (UniProt P20813)
Kind of test: CLD_CYP2B6_24hr: CellzDirect (CLD) Gene Expression Assay for xenobiotic metabolism (CYP2B6) at 24 hours (AID 2283686). The method in brief:
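qNPA chemiluminescent measurement of mRNA at 24 hours in human primary hepatocyte cultures from two donor preparations, with daily fresh dosing and 0.2% DMSO vehicle as baseline. Morphology-based cytotoxicity flagged yes/no.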

Read-out in test [4]: Cytochrome P450 2C9 (Homo sapiens) (UniProt P11712)
Briefly: CLD_CYP2C9_24hr: CellzDirect (CLD) Gene Expression Assay for xenobiotic metabolism (CYP2C9) at 24 hours (AID 2283688). The method in brief:
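Induction of CYP2C9 mRNA was quantified by quantitative nuclease protection assay (chemiluminescence), gain of signal versus 0.2% DMSO vehicle, 24 h after dosing. Human primary hepatocytes (two donors) received fresh chemical daily at multiple concentrations; morphology-based cytotoxicity flagged yes/no.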

Read-out in test [5]: Cytochrome P450 3A4 (Homo sapiens) (UniProt P08684)
Kind of test: CLD_CYP3A4_24hr: CellzDirect (CLD) Gene Expression Assay for xenobiotic metabolism (CYP3A4) at 24 hours (AID 2283689). The method in brief: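 CYP3A4 mRNA induction read by quantitative nuclease protection (chemiluminescence) 24 hr after dosing. Cultured human hepatocytes (two donor preparations) treated daily, vehicle 0.2% DMSO; phase-contrast morphology annotates cytotoxicity.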

Read-out in test [6]: glucuronosyltransferase (UGT1A1), UGT1A1 (gene 54658)
Kind of test: CLD_UGT1A1_24hr: CellzDirect (CLD) Gene Expression Assay for glucuronosyltransferase (UGT1A1) at 24 hours (AID 2283696). In a few lines: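 UGT1A1 transcript induction was measured by quantitative nuclease protection assay (chemiluminescence) in human hepatocyte cultures 24 h after daily fresh dosing, with 0.2% DMSO as vehicle and baseline.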

Read-out in test [7]: Cytochrome P450 3A4 (Homo sapiens) (UniProt P08684)
Briefly: CLD_CYP3A4_48hr: CellzDirect (CLD) Gene Expression Assay for xenobiotic metabolism (CYP3A4) at 48 hours (AID 2283698). The method in brief: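 CYP3A4 induction read by qNPA chemiluminescence after 48 h, with fresh dosing solutions on consecutive days, in cultured human hepatocytes (two donors). Vehicle 0.2% DMSO as baseline; microscopy-based cytotoxicity annotated yes/no alongside data.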

Read-out in test [8]: Cytochrome P450 3A4 (Homo sapiens) (UniProt P08684)
Briefly: CLD_CYP3A4_6hr: CellzDirect (CLD) Gene Expression Assay for xenobiotic metabolism (CYP3A4) at 6 hours (AID 2283680). In a few lines:
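CYP3A4 mRNA induction, 6 h after dosing of cultured primary human hepatocytes from two donors, read by quantitative nuclease protection (qNPA, chemiluminescence). Vehicle 0.2% DMSO as baseline; morphology-based cytotoxicity annotated yes/no.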

Read-out in test [9]: xenobiotic metabolism (CYP1A2), CYP1A2 (gene 1544)
Briefly: CLD_CYP1A2_24hr: CellzDirect (CLD) Gene Expression Assay for xenobiotic metabolism (CYP1A2) at 24 hours (AID 2283683). The method in brief:
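CYP1A2 mRNA induction measured by quantitative nuclease protection (chemiluminescent) in human primary hepatocytes 24 h after multi-concentration chemical dosing with daily fresh solutions. DMSO (0.2%) baseline; positive-direction fitting; morphology-based cytotoxicity noted.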

Read-out in test [10]: ABC Transporter (ABCB1), ABCB1 (gene 5243)
Briefly: CLD_ABCB1_24hr: CellzDirect (CLD) Gene Expression Assay for ABC Transporter (ABCB1) at 24 hours (AID 2283684). The method in brief: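 ABCB1 mRNA induction versus 0.2% DMSO vehicle was read by qNPA chemiluminescence at 24 h. Cultured human hepatocytes from two donor preparations received daily fresh dosing, and phase-contrast cytotoxicity calls were annotated alongside the data.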

Read-out in test [11]: Broad substrate specificity ATP-binding cassette transporter ABCG2 (Homo sapiens) (UniProt Q9UNQ0)
Briefly: CLD_ABCG2_24hr: CellzDirect (CLD) Gene Expression Assay for ABC Transporter (ABCG2) at 24 hours (AID 2283685).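 For AC50: AC50 is for induction meaning signal gain over DMSO vehicle.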 The method in brief: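 ABCG2 mRNA induction, read as gain of chemiluminescent signal over 0.2% DMSO, was measured by quantitative nuclease protection at 24 h. Cultured human liver hepatocytes were given fresh dosing solutions of test chemicals at several concentrations each day.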

Read-out in test [12]: Cytochrome P450 2B6 (Homo sapiens) (UniProt P20813)
Kind of test: CLD_CYP2B6_48hr: CellzDirect (CLD) Gene Expression Assay for xenobiotic metabolism (CYP2B6) at 48 hours (AID 2283699).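 Note: actives raise transcript level above DMSO so potency reflects induction.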 The method in brief: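 CYP2B6 transcript induction, read by quantitative nuclease protection (S1 digestion, chemiluminescent detection) 48 h after dosing, is fitted upward against 0.2% DMSO. Cultured human liver primary cells, two donor preparations, received fresh chemical daily over multiple concentrations.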

Read-out in test [13]: Cytochrome P450 2C19 (Homo sapiens) (UniProt P33261)
Briefly: CLD_CYP2C19_48hr: CellzDirect (CLD) Gene Expression Assay for xenobiotic metabolism (CYP2C19) at 48 hours (AID 2283700).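 Note: fitted upward so actives raise CYP2C19 mRNA above the 0.2% DMSO vehicle.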 The method in brief: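 CYP2C19 mRNA induction read by chemiluminescent quantitative nuclease protection assay after 48 h, with fresh compound added daily for two days to cultured human liver hepatocytes. Activity fitted upward against 0.2% DMSO vehicle.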

Read-out in test [14]: Glyceraldehyde-3-phosphate dehydrogenase (Homo sapiens) (UniProt P04406)
Kind of test: CLD_GAPDH_6hr: CellzDirect (CLD) Gene Expression Assay for Baseline Control (Glyceraldehyde 3-phosphate dehydrogenase) at 6 hours (AID 2283681).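 Note: active means increased signal relative to DMSO vehicle.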 In a few lines: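 GAPDH baseline-control readout from qNPA (S1 nuclease digestion, probe hybridization, chemiluminescence) in lysates of cultured human hepatocytes harvested 6 h post-dosing. Chemicals tested at multiple concentrations versus 0.2% DMSO vehicle; microscopy-based cytotoxicity flagged yes/no.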

Broadly, the AC50 is the midpoint of the concentration-response curve, whichever way the signal moves.

Results filed as inconclusive are left out. The source made the active and inactive calls. Rule for the calls, unless noted: active = hit-call score of the fitted dose curve at least 0.9, where 1 is the maximum; inconclusive = response in the unintended direction; inactive = score below 0.9.

Chain of Broad substrate specificity ATP-binding cassette transporter ABCG2 (Homo sapiens) (Q9UNQ0 whole entry, looked up): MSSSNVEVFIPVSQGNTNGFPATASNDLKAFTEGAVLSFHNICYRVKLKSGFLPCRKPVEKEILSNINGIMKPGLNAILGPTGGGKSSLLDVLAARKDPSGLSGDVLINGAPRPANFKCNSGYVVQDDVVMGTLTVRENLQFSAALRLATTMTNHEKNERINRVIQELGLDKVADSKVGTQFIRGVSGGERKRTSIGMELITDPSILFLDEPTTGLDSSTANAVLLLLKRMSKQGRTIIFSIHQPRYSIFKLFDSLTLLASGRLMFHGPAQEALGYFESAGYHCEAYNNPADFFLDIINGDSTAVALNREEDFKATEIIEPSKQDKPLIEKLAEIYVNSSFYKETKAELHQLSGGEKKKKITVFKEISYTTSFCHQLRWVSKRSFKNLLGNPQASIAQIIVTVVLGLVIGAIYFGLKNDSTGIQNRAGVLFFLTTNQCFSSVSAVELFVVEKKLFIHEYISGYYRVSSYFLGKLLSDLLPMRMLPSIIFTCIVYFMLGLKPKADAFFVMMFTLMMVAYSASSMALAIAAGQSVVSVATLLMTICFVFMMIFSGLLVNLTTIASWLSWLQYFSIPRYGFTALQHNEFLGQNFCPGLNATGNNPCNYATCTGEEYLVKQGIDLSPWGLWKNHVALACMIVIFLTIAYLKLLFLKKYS
Chain of Cytochrome P450 2C19 (Homo sapiens) (P33261 whole entry, looked up): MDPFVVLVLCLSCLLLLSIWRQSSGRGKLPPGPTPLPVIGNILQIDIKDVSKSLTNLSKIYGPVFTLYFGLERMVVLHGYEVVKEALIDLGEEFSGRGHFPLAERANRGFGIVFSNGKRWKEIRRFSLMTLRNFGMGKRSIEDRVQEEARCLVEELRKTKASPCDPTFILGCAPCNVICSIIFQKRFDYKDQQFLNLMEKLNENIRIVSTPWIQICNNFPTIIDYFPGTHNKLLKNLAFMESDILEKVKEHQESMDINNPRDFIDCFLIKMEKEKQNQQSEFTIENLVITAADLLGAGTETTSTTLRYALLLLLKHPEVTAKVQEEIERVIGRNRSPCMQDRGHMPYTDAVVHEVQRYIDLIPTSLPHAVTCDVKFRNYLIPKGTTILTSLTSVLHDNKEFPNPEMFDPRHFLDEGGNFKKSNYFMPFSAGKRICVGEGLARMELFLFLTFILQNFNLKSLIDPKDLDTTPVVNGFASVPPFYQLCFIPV
Chain of Cytochrome P450 3A4 (Homo sapiens) (P08684 whole entry, looked up): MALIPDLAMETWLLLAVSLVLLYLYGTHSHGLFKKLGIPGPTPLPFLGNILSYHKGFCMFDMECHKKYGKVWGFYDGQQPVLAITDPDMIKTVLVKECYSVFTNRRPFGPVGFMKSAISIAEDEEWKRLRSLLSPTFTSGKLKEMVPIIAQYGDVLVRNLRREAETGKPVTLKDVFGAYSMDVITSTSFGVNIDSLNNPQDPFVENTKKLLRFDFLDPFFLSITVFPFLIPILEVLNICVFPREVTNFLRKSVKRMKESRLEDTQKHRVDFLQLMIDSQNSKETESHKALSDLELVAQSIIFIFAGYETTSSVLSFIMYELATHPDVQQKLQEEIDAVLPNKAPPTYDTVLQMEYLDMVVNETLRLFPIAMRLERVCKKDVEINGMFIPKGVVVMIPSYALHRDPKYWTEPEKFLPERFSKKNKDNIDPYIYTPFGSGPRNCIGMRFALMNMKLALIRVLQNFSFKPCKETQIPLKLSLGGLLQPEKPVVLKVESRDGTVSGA
Chain of Glyceraldehyde-3-phosphate dehydrogenase (Homo sapiens) (P04406 whole entry, looked up): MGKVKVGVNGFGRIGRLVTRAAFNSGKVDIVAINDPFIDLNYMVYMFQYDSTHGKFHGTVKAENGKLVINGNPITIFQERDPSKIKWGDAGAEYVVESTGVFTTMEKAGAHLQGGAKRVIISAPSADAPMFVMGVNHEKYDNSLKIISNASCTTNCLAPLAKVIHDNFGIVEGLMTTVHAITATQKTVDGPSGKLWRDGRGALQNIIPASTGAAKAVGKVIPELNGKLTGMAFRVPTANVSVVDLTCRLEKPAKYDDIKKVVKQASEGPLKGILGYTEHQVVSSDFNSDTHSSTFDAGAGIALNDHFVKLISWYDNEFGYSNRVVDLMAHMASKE

For `CCc1cccc(C)c1N(C(=O)CCl)C(C)COC` (configuration not stated), the AC50 in test [1] was 50.9 µM (active); in test [3], 1.61 µM (active); in [5], 8.71 µM (active); in [7] it was 3.97 µM (active). Also, the compound was called inactive in test [2], in test [4] and in [6].
On to `CSc1nnc(C(C)(C)C)c(=O)n1N`, for which the result in [1], in test [8], in test [2], in test [10], in test [11] and in [6] was inactive. For the same compound, the AC50 in test [9] was 20 µM (active); in test [3], 20 µM (active); in [5], 4.88 µM (active); in test [12], 20 µM (active).
Take `CCC(CC)Nc1c([N+](=O)[O-])cc(C)c(C)c1[N+](=O)[O-]`: the half-maximal activity concentration (AC50) in test [1] is 24.2 µM (active); in test [3], 11.4 µM (active); in test [7], 20 µM (active). Also, the compound was classed as inactive in test [2], in [4] and in [6].
Take `CCOP(=O)(NC(C)C)Oc1ccc(SC)c(C)c1` (configuration not stated): the AC50 was 50.3 µM (active) in test [1], 6.17 µM (active) in test [3] and 10.7 µM (active) in test [12]. Further, the call in [4], in test [6] and in test [13] was inactive.
Turning to `C#CC(C)(C)NC(=O)c1cc(Cl)cc(Cl)c1`, the call in [1], in test [9], in test [11], in test [3], in test [4] and in [5] was inactive. For the same compound, the outcome in [7] and in test [13] was inactive. Moreover, the AC50 in [6] was 1.69 µM (active).
For the compound `CCOP(=S)(OCC)Oc1ccc([N+](=O)[O-])cc1`, the AC50 was 6.3 µM (active) in [1], 0.828 µM (active) in test [3], 5.25 µM (active) in test [5] and 2.92 µM (active) in test [7]. The call in test [2], in test [10] and in test [6] was inactive.
For `S=C1NCCN1`, the result in test [1], in test [14], in test [11], in test [3], in [6] and in test [13] was inactive.
With `CCOC(=O)COc1cc(-c2nn(C)c(OC(F)F)c2Cl)c(F)cc1Cl`, the AC50 in [1] was 0.201 µM (active); in [8], 3.97 µM (active); in [3], 20 µM (active); in test [5], 20 µM (active); in test [7] it was 4.37 µM (active); in [12], 13.5 µM (active). The compound was classed as inactive in test [10], in test [4] and in test [6].
`C=C(C)[C@H]1Cc2c(ccc3c2O[C@@H]2COc4cc(OC)c(OC)cc4[C@@H]2C3=O)O1`: the AC50 was 0.000155 µM (active) in test [1] and 6.65 µM (active) in test [11]. The compound was classed as inactive in test [14], in test [2], in test [10], in test [4], in test [5] and in test [13].
As to `CC(C)=CC1C(C(=O)OCN2C(=O)C3=C(CCCC3)C2=O)C1(C)C` (configuration not stated), the AC50 is 12.3 µM (active) in test [1]; 7.4 µM (active) in test [3]; 4.28 µM (active) in test [5]; 0.152 µM (active) in test [7]; 6.64 µM (active) in test [12]. The call in test [11], in test [4], in [6] and in test [13] was inactive.
